Laboratory results reported in the supplement of paper PMC10849652.
About 8,800 targets were measured; listed, in parts, are those with a hit and a random draw of the rest. About 0.5% of all pairs of compound and target were hits. Unmarked numbers belong to inactive results.

What was measured:
Assay in all cases: log2 fold change, soluble protein after heating vs DMSO (PISA); higher = thermal stabilisation; K562 lysate, 10 uM; active = over 0.2 and 3.5 SD of the protein, either way, in both replicates (recomputed)
pictilisib = compound: CS(=O)(=O)N1CCN(Cc2cc3nc(-c4cccc5[nH]ncc45)nc(N4CCOCC4)c3s2)CC1 [pictilisib]
Procedure, shortened: (§1)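 To prepare the extract, K562 pellets were dounce-homogenised in PBS pH 7.4 with 1 mM MgCl2, giving crude material at 1 mg/mL protein. This was treated with 10 μM compound for 30 min, then heated in aliquots for 3 min over 48°C-58°C before pooling and addition of NP-40 to 0.5% at 4°C. Centrifugation at 21,000xg for 90 min left soluble protein in the supernatant, which TMTpro 16plex LC-MS/MS quantified with equalised channel sums. Results are log-two fold changes in thermal stability compared with solvent controls, from duplicates.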

crizotinib = compound: C[C@@H](Oc1cc(-c2cnn(C3CCNCC3)c2)cnc1N)c1c(Cl)ccc(F)c1Cl [crizotinib]
Procedure, shortened: as §1

[1] = compound: C[C@H](C1=CC=C(C=C1)C(=O)NC2=C3C=CNC3=NC=C2)N
Procedure, shortened: as §1

duvelisib = compound: C[C@H](Nc1ncnc2nc[nH]c12)c1cc2cccc(Cl)c2c(=O)n1-c1ccccc1 [duvelisib]
Procedure, shortened: as §1

gandotinib = compound: Cc1cc(Nc2cc(CN3CCOCC3)c3nc(C)c(Cc4ccc(Cl)cc4F)n3n2)n[nH]1 [gandotinib]
Procedure, shortened: as §1

tozasertib = compound: Cc1cc(Nc2cc(N3CCN(C)CC3)nc(Sc3ccc(NC(=O)C4CC4)cc3)n2)n[nH]1 [tozasertib]
Procedure, shortened: as §1

doramapimod = compound: Cc1ccc(-n2nc(C(C)(C)C)cc2NC(=O)Nc2ccc(OCCN3CCOCC3)c3ccccc23)cc1 [doramapimod]
Procedure, shortened: as §1

bafetinib = compound: Cc1ccc(NC(=O)c2ccc(CN3CC[C@H](N(C)C)C3)c(C(F)(F)F)c2)cc1Nc1nccc(-c2cncnc2)n1 [bafetinib]
Procedure, shortened: as §1

[2] = compound: Cc1cccc(CC(=O)N2CCc3c2ccc(-c2cn(C)c4ncnc(N)c24)c3F)n1
Procedure, shortened: as §1

nilotinib = compound: Cc1cn(-c2cc(NC(=O)c3ccc(C)c(Nc4nccc(-c5cccnc5)n4)c3)cc(C(F)(F)F)c2)cn1 [nilotinib]
Procedure, shortened: as §1

[3] = compound: Cc1nc(Nc2n[nH]c3c2CN(C(=O)N[C@H](CN(C)C)c2ccccc2)C3(C)C)c2sccc2n1
Procedure, shortened: as §1

dasatinib = compound: Cc1nc(Nc2ncc(C(=O)Nc3c(C)cccc3Cl)s2)cc(N2CCN(CCO)CC2)n1 [dasatinib]
Procedure, shortened: as §1

[4] = compound: Cc1ncc(-c2ccnc(Nc3ccc(S(C)(=O)=O)cc3)n2)n1C(C)C
Procedure, shortened: as §1

[5] = compound: Cn1cc(-c2ccc3c(c2)CCN3C(=O)Cc2cccc(C(F)(F)F)c2)c2c(N)ncnc21
Procedure, shortened: as §1

quisinostat = compound: Cn1cc(CNCC2CCN(c3ncc(C(=O)NO)cn3)CC2)c2ccccc21 [quisinostat]
Procedure, shortened: as §1

tipifarnib = compound: Cn1cncc1[C@@](N)(c1ccc(Cl)cc1)c1ccc2c(c1)c(-c1cccc(Cl)c1)cc(=O)n2C [tipifarnib]
Procedure, shortened: as §1

[6] = compound: NC(=O)Nc1cc(-c2cccc(F)c2)sc1C(=O)N[C@H]1CCCNC1
Procedure, shortened: as §1

[7] = compound: NC1(c2ccc(-c3nc4ccn5c(=O)[nH]nc5c4cc3-c3ccccc3)cc2)CCC1
Procedure, shortened: as §1

lapatinib = compound: CS(=O)(=O)CCNCc1ccc(-c2ccc3ncnc(Nc4ccc(OCc5cccc(F)c5)c(Cl)c4)c3c2)o1 [lapatinib]
Procedure, shortened: as §1

[8] = compound: NC(=O)c1cnc(N[C@@H]2CCCC[C@@H]2N)nc1Nc1cccc(-n2nccn2)c1
Procedure, shortened: as §1

Sequence of UniProt Q07617 (Q07617 whole entry, looked up): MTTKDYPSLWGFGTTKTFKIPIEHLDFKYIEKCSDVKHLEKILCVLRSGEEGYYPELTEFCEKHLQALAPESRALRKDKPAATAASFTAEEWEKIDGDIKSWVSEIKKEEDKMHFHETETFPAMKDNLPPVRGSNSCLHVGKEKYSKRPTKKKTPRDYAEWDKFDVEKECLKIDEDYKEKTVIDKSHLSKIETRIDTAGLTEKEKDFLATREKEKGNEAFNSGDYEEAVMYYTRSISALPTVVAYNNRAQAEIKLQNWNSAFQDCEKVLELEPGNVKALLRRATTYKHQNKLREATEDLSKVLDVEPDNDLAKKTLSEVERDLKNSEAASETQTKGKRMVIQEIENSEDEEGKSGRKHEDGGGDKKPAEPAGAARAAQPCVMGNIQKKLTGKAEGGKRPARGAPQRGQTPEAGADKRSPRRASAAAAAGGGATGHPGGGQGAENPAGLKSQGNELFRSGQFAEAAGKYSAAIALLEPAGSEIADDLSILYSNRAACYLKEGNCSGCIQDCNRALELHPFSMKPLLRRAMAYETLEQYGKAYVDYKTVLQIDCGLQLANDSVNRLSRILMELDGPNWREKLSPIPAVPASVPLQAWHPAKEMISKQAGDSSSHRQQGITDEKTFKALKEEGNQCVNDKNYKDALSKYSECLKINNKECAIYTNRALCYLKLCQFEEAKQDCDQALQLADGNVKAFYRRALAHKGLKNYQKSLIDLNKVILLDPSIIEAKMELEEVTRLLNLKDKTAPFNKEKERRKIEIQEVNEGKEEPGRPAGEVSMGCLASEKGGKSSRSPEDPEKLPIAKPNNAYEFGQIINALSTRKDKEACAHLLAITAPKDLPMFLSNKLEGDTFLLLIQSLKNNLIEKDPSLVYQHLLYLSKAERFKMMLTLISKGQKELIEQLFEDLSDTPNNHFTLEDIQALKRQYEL
Sequence of UniProt Q13487 (Q13487 whole entry, looked up): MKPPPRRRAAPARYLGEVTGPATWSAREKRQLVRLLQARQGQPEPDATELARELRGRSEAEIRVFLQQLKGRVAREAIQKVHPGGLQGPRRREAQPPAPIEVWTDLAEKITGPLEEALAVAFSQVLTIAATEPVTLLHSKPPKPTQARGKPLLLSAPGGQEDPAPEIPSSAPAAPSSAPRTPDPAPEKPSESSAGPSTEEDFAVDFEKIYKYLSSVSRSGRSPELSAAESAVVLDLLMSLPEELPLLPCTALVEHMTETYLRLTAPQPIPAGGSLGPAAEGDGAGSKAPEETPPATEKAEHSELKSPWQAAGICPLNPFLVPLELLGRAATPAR
Sequence of UniProt O94768 (O94768 whole entry, looked up): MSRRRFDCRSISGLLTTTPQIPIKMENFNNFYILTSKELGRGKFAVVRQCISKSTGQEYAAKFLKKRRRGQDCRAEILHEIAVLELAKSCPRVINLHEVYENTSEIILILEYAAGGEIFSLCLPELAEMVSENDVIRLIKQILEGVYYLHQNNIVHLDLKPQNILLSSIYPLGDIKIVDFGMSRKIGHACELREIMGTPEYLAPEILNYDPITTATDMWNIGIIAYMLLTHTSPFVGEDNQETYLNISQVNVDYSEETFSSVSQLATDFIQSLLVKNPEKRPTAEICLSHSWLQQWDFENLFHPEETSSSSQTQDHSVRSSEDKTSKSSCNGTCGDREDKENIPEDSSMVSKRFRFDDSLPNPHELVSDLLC
Sequence of UniProt Q13309 (Q13309 whole entry, looked up): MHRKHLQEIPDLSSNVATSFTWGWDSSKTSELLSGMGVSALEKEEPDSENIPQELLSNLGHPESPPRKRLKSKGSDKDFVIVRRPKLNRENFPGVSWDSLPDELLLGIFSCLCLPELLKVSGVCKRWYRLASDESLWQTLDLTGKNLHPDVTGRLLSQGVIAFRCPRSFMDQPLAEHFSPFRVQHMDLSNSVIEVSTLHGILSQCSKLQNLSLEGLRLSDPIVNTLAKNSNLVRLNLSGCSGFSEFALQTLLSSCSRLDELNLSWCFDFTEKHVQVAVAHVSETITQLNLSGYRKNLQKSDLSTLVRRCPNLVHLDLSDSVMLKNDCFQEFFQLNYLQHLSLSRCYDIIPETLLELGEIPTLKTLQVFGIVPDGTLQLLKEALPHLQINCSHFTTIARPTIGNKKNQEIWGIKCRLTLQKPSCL
Sequence of UniProt Q15464 (Q15464 whole entry, looked up): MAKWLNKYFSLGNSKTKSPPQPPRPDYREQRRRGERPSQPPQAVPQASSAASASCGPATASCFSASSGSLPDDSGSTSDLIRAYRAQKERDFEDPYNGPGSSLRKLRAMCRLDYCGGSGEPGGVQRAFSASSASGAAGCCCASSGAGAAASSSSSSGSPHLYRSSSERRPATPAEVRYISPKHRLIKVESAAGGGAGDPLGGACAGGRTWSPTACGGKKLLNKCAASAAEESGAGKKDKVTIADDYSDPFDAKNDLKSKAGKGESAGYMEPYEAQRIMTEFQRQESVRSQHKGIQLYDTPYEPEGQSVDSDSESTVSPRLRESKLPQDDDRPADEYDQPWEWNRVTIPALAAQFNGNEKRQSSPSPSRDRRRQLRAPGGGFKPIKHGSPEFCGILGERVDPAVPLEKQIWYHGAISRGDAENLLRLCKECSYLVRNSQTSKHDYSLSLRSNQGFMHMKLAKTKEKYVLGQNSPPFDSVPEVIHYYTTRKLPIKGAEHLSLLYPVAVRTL
Sequence of UniProt Q9UL54 (Q9UL54 whole entry, looked up): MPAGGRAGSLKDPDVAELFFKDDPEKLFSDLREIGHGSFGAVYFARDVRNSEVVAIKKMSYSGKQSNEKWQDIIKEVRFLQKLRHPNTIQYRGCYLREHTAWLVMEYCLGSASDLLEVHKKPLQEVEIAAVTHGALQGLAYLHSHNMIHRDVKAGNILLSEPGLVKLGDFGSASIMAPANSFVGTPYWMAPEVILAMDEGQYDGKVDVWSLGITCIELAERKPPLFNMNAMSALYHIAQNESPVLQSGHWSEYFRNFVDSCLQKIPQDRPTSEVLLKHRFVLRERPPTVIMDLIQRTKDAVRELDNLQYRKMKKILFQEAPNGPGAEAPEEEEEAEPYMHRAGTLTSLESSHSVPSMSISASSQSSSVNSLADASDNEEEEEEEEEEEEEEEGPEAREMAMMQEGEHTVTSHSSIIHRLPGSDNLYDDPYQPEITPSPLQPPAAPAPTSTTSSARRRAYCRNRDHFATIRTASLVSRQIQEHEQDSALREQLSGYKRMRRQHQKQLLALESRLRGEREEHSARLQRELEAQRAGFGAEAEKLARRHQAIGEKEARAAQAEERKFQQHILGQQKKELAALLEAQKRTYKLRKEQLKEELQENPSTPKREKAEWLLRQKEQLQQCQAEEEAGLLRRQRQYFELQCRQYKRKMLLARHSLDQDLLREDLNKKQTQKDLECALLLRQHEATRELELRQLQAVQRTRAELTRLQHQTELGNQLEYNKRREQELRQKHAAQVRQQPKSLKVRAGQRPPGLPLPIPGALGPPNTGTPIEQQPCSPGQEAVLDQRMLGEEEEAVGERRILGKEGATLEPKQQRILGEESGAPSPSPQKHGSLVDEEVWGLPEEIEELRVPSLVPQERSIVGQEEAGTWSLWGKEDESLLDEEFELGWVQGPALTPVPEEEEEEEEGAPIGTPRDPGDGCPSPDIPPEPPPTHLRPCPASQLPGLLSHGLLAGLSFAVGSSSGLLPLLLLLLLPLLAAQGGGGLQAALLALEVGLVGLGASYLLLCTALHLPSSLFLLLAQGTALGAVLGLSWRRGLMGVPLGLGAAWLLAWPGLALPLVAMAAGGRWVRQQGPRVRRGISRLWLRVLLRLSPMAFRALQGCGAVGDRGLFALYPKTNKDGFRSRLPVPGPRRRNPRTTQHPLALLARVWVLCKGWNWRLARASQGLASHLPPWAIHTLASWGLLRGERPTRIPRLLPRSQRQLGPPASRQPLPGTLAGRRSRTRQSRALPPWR
Sequence of UniProt O75182 (O75182 whole entry, looked up): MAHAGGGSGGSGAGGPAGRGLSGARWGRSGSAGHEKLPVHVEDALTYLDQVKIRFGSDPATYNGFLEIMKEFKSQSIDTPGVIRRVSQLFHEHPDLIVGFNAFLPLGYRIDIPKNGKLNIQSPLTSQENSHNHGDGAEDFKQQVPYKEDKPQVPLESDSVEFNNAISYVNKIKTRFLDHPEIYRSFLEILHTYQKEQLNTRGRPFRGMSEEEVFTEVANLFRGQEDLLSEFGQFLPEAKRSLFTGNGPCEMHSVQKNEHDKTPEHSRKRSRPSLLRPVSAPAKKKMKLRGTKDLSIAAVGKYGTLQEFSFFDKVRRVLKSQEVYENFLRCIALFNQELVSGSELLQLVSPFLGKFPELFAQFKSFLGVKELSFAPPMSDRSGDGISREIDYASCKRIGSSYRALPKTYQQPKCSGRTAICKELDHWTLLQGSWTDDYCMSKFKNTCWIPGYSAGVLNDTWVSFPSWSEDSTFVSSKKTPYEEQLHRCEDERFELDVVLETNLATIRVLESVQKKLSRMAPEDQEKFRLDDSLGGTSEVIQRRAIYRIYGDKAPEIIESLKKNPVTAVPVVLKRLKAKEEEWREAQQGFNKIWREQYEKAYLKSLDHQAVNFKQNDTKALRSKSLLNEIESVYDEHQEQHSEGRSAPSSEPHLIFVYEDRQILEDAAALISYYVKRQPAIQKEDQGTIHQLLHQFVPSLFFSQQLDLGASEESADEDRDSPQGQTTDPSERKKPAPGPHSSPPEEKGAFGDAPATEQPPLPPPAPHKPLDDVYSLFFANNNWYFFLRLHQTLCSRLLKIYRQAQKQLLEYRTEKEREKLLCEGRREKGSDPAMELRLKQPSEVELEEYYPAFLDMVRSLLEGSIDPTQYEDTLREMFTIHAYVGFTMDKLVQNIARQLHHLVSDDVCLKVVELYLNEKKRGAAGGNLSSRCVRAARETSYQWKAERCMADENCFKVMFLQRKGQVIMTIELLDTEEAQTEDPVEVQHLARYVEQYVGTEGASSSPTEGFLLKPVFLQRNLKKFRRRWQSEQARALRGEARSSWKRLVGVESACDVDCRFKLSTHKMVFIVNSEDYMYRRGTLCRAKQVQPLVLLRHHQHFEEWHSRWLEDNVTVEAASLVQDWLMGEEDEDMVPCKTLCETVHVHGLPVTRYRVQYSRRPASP

Row | Target | log2 fold change (pictilisib) | log2 fold change (crizotinib) | log2 fold change [1] | log2 fold change (duvelisib) | log2 fold change (gandotinib) | log2 fold change (tozasertib) | log2 fold change (doramapimod) | log2 fold change (bafetinib) | log2 fold change [2] | log2 fold change (nilotinib) | log2 fold change [3] | log2 fold change (dasatinib) | log2 fold change [4] | log2 fold change [5] | log2 fold change (quisinostat) | log2 fold change (tipifarnib) | log2 fold change [6] | log2 fold change [7] | log2 fold change (lapatinib) | log2 fold change [8]
1 | SLU7 (UniProt O95391) | 0.006 | 0.054 | -0.187 | 0.06 | 0.255 | 0.028 | -0.099 | -0.267 | 0.367 (active) | -0.052 | 0.045 | -0.025 | 0.047 | 0.013 | 0.244 | -0.029 | 0.086 | 0.016 |  | 
2 | SYK (UniProt P43405) | 0.017 |  | -0.479 (active) | 0.004 | 0.272 | 0.002 | 0.021 | -0.236 | 0.261 | 0.02 | -0.031 | -0.067 | 0 | 0.01 | -0.077 | -0.002 | -0.095 | -0.064 | -0.086 | 
3 | SLC40A1 (UniProt Q9NP59) |  | 0.111 | -0.164 | 0.099 | 0.054 | -0.035 | -0.056 |  | 0.018 | 0.009 | 0.131 | -0.077 | 0.015 | -0.02 | -0.079 | -0.118 | 0.167 | -0.185 | -0.019 | -0.035
4 | SPAG1 (UniProt Q07617) | 0.17 | 0 |  |  |  |  | -0.025 | -0.265 |  |  |  |  |  |  | -0.037 |  | 0.007 |  | -0.058 | 0.164
5 | SNAPC2 (UniProt Q13487) | 0.08 | -0.007 | 0.024 | -0.129 | 0.01 |  | 0.03 | -0.537 | -0.033 | 0.066 | 0 | -0.24 | -0.067 | -0.122 | -0.021 | -0.106 | 0.029 | 0 |  | 
6 | SIN3B (UniProt O75182) |  | -0.057 | -0.318 |  | 0.116 | -0.095 | 0.584 |  | -0.611 | 1.42 (active) | -0.15 |  | 0.839 |  | -0.079 | 0.086 | 0.077 |  |  | 
7 | SMARCA4 isoform 4 (UniProt P51532) |  | 0 | 0.024 | -0.068 | -0.007 | 0.136 | -0.048 |  | -0.012 | -0.244 | -0.219 | -0.037 | 0.037 | 0.035 | -0.081 | 0.239 | 0.16 | 0.05 | -0.072 | -0.042
8 | SMC4 (UniProt C9JJ64) | 0.006 |  |  |  |  |  |  | -0.251 |  |  |  |  |  |  |  |  |  |  |  | 
9 | SKP2 (UniProt Q13309) |  | -0.159 | -0.098 | -0.024 | -0.075 | -0.096 | -0.024 |  | 0.104 | 0.047 | -0.044 | -0.004 | 0.003 | 0.045 | -0.193 | -0.035 | 0.295 | -0.044 | -0.275 | -0.015
10 | SHB (UniProt Q15464) |  | -0.044 | -0.305 | -0.034 | 0.186 |  | 0.028 |  | -0.129 |  |  | 0.05 |  | 0.004 | 0.072 |  | -0.026 | -0.01 | -0.07 | -0.02
11 | TARDBP (UniProt K7EN94) |  |  |  |  |  | 0.257 |  |  |  |  |  |  |  |  |  |  |  |  |  | 
12 | SLC39A13 (UniProt Q96H72) |  |  |  |  |  |  |  |  |  |  |  |  |  |  |  |  |  | -0.018 |  | 
13 | STK17B (UniProt O94768) |  | -0.255 |  | 0 |  |  | -0.117 |  |  | -0.006 | -0.022 | -0.063 | -0.197 | 0.065 | -0.255 | -0.08 | 0.634 | -0.021 |  | 
14 | SNIP1 (UniProt Q8TAD8) |  |  |  |  |  |  |  |  |  | -0.1 | 0.037 |  | -0.078 |  |  | -0.149 |  |  |  | 
15 | TAOK2 isoform 2 (UniProt Q9UL54) |  |  |  |  |  |  |  |  |  | 0.109 | 0.013 |  | -0.01 |  |  | 0.031 |  |  |  | 
